This is one part of a sample in which hits are shown more often than they occur.
DT40 TDP1 CPT = growth inhibition of DT40 Tdp1-/-;hTDP1 cells with camptothecin (screen for TDP1 inhibitors). chicken DT40 Tdp1-/-;hTDP1 cells + 20 nM CPT, ATP luminescence, 48 h. Potency, µM (top dose mostly 46.2 µM), for the others: at the highest dose activity change, negative = growth inhibition, hits mostly inhibitors. hit rate 12% among 420,000; note: potency is the fitted concentration of half-maximal effect; nearly all actives have a fitted effect of over 55% in size
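Cell growth measured by CellTiter-Glo luminescence after a minimum 48 h, 37 C compound exposure with 20 nM CPT in Tdp1-knockout DT40 cells stably expressing hTDP1, seeded 400/well; qHTS titration format.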
DT40 TDP1 no CPT = qHTS for Inhibitors of human tyrosyl-DNA phosphodiesterase 1 (TDP1): qHTS in cells in absence of CPT | DT40 Tdp1-/- hTDP1 cells, no CPT, ATP luminescence, 48 h | Potency, µM (top dose mostly 46.2 µM), inactives show top-dose activity change, negative = growth inhibition, usual class: inhibitors | hit rate 15% among 420,000; note: potency is the fitted concentration of half-maximal effect; nearly all actives have a fitted effect of over 55% in size
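DT40 Tdp1-/-;hTDP1 cells, no CPT (DMSO vehicle only), 400 cells/well; compounds pin-transferred; ≥48 hr, 37 °C; CellTiter-Glo 30 min RT dark, luminescence read.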
12-LOX inh = blocks human arachidonate 12S-lipoxygenase. purified 12hLO, xylenol orange hydroperoxide absorbance. Potency, µM (series often up to 108 µM), for inactives: at the top dose activity change, negative = inhibition, usual class: inhibitors. hit rate 1.1% among 580,000; note: potency is the fitted concentration of half-maximal effect
Target sequence (P18054 whole entry, looked up): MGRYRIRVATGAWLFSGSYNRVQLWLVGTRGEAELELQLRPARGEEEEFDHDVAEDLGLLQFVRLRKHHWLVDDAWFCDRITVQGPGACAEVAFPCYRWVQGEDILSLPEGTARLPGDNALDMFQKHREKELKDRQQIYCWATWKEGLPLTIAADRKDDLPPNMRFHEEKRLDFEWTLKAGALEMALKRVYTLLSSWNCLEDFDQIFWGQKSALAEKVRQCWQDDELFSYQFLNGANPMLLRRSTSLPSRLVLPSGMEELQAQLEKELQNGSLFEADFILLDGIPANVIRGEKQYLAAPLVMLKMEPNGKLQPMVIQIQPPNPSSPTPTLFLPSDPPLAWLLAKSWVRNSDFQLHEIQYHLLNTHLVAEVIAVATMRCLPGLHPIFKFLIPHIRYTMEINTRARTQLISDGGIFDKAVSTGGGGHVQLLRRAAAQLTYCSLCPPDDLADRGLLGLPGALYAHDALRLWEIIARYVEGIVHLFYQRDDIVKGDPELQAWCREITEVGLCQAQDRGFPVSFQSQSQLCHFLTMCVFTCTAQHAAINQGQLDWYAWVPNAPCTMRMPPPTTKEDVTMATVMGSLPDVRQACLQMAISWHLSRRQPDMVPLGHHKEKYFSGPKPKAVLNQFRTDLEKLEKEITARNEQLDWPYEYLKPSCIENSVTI
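Hydroperoxide product was detected by ferrous iron/xylenol orange as the 573 to 405 nm absorbance ratio. Arachidonic acid at 40 uM (final) was turned over for 30 min at room temperature by 150 nM human 12hLO, pH 7.0 Hepes buffer, after 15 min compound preincubation.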
HT1080 IDH1KD tx = kills HT-1080 cells with IDH1 knockdown; HT-1080 IDH1 knockdown viability, ATP luminescence, 48 h; Potency, µM (top dose mostly 46.1 µM), without a hit: at the top dose activity, negative = toxicity, hits mostly cytotoxic; hit rate 2% among 360,000; AID 686971;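 note: potency is the fitted concentration of half-maximal effect; 0% = DMSO wells and -100% = cell-free medium wells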
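Knockdown cells (IDH1KD HT-1080) received compounds 2 h after plating at 750 cells/well and were kept 48 h at 37 °C in 5% FBS RPMI. A CellTiter-Glo luminescence read gave % activity for curve fitting.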
HT1080NT lethal = kills 2HG-producing HT-1080-NT fibrosarcoma cells; HT-1080-NT fibrosarcoma viability, CellTiter-Glo ATP luminescence, 48 h; Potency, µM (titrated, usually from 46.1 µM), without a hit: top-dose activity, negative = less viability, usual class: cytotoxic; hit rate 1.6% among 360,000; AID 686970;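 note: NT is the 2HG producing partner of a matched IDH1 knockdown line; potency is the fitted concentration of half-maximal effect; 0% = DMSO-treated cells and -100% = media-only wells without cells; nearly all actives have a fitted effect of over 55% in size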
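750 cells/well, RPMI + 5% FBS; 2 h settle, compound pin-transfer, 48 h at 37 degrees C. CellTiter-Glo 10 min RT, luminescence. Normalized to DMSO and media-only wells.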
IL-1B inflam inh = inflammasome signaling inhibition, IL-1 beta readout. THP-1 LPS/ATP IL-1B secretion, AlphaLISA, 16 h; active compounds read low. activity change, % at 57.5 µM. hit rate 4.7% among 360,000; in the data active = activity change below about -50%; inconclusive = mostly about -30% to -49%
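Secreted IL-1B measured by AlphaLISA bead assay after 16 h compound exposure of THP-1 cells; compounds (final up to 57.5 uM) added 1 h before LPS (250 ng/mL) and ATP (1.25 mM) stimulation; lower signal means less secretion.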
The depositor's hits bear a star; i = inactive; ? = inconclusive; nt = no result shown; [ ] = another dose, or the depositor's remark. Unless noted, calls come from the whole dose curve; as a rule, active = well fitted curve in the direction sought with a large enough effect; inconclusive = small, poorly fitted or top-dose-only effect, or another doubt; inactive = no such curve, though single readings can be large; an effect the other way counts as inactive or inconclusive. Unless noted, % is set by controls: 0 for no effect and ±100 for the full control effect.

SMILES	DT40 TDP1 CPT	DT40 TDP1 no CPT	12-LOX inh	HT1080 IDH1KD tx	HT1080NT lethal	IL-1B inflam inh
COc1ccc(NC(=O)CCc2nc(-c3ccc(C)n(C(C)C)c3=O)no2)c(OC)c1	nt	nt	6%	nt	nt	nt
O=[N+]([O-])c1cc(S(=O)(=O)N2CCCCC2)ccc1NCCCN1CCOCC1	2%	2%	17%	7%	16%	-2
CCOc1ccc(NC(=O)N2CCN(c3nc4ccccc4s3)CC2)cc1	-28%	?	4%	4%	5%	-5
CC(=O)Nc1ccc(CN2CCCC(CCC(=O)NCc3ccccc3F)C2)cc1 (stereo not drawn)	5%	2%	-1%	1%	0%	-14
CN(Cc1ccoc1)C(=O)Cn1ccc2ncccc2c1=O	nt	nt	60%	nt	nt	nt
Cc1cc2cc(-c3c(C)noc3C)nc(Nc3cccc(F)c3)c2o1	nt	nt	-15%[176 µM]	nt	nt	nt
CC(C)C1c2nccn2CCCN1C(=O)c1ccc(Cn2cncn2)o1 (stereo not drawn)	nt	nt	22%	nt	nt	nt
COc1cccc(/C=C2\SC(=S)N(N3CCOCC3)C2=O)c1OC	3%	-9%	-18%	13%	12%	5
CC(Sc1nnnn1-c1ccccc1)C(=O)Nc1ccc(N2CCN(C)CC2)cc1 (stereo not drawn)	13µM*	10µM*	4%	0%	3%	-18
CC(C)(Oc1nn(CC2CC2)c2ccc(CN3CCCC3)cc12)C(=O)Nc1cccnc1	nt	nt	7%[176 µM]	nt	nt	nt
O=C(Nc1ccc(O)c(-c2nc3ccccc3o2)c1)c1ccc2c(c1)OCCO2	nt	nt	14%	nt	nt	nt
O=[N+]([O-])c1cccc(/C=C/c2ccc3cccc(O)c3n2)c1	4.6µM*	3.7µM*	?	?	?	42
CCOC(=O)C1CCN(C(=O)Nc2ccc3nc(-c4ccco4)c(-c4ccco4)nc3c2)CC1	?	18µM*	nt	-3%	-3%	-11
CN(C)[C@@H]1CO[C@H](CNC(=O)Nc2ccccc2)[C@H]1O	nt	nt	-16%[176 µM]	nt	nt	nt
CN(C)c1nc2c(c(=O)[nH]1)CCN(Cc1cccc(Br)c1)CC2	nt	nt	31%	nt	nt	nt
CCOc1ccc(-n2nc3ccc(N)cc3n2)cc1	-18%	?	49%	1%	4%	1
COc1ccccc1-c1nc2n(n1)C(c1ccccc1Cl)C(C(=O)Nc1cccnc1)=C(C)N2 (stereo not drawn)	?	21µM*	-5%	nt	nt	nt
O=C(NCc1cccnc1)Nc1ccc(Cl)cc1Cl	-5%	5%	?	1%	5%	-4
COc1cc(C(=O)NCc2ccc(S(N)(=O)=O)cc2)ccc1OCC(=O)N1CCOCC1	-3%	2%	27%	21%	10%	17
O=C(O)c1ccccc1C(=O)Nc1cccc([N+](=O)[O-])c1	-1%	-7%	6%	-1%	-4%	-15
CCNC(=S)NNC(=O)c1cc(-c2cccc(OCC)c2)nc2ccccc12	15µM*	10µM*	-14%	7%	?	-1
CN(C)c1ccc(CN(CC2CCCO2)C(=O)COc2ccc(Cl)cc2)cc1 (stereo not drawn)	26µM*	18µM*	-30%	nt	nt	nt
COc1cc(C2CC(=O)Oc3c(C(CCN4CCN(c5ccccc5)CC4)c4ccc(N(C)C)cc4)c(OC)cc(OC)c32)cc(OC)c1OC (stereo not drawn)	?	?	-1%	7%	0%	-7
O=C(CCC1CCCCC1)NCCN1C2=NC[C@@H](Cc3ccccc3)N2C[C@H]1Cc1ccc(O)cc1	16µM*	16µM*	-26%	-16%	-18%	0
Cc1ccc2[nH]cc(CCN3CC(C(=O)NCCCOC(C)C)CC3=O)c2c1 (stereo not drawn)	nt	nt	8%	nt	nt	nt
SMILES	DT40 TDP1 CPT	DT40 TDP1 no CPT	12-LOX inh	HT1080 IDH1KD tx	HT1080NT lethal	IL-1B inflam inh
CCCC(C)C(O)CC (stereo not drawn)	nt	nt	10%[176 µM]	nt	nt	nt
CCN1C(=O)[C@H]2[C@@H](c3ccc(-c4ccccc4)cc3)N[C@@](CC(C)C)(C(=O)OC)[C@H]2C1=O	26µM*	18µM*	?	11%	10%	-2
Cc1noc(C)c1[S+](=O)([O-])N1CCn2c(nnc2-c2ccc(Cl)cc2)C1	nt	nt	2%[6.33 µM]	nt	nt	nt
Cc1nc2ccc(C(=O)Nc3cccc([N+](=O)[O-])c3)cc2s1	?	18µM*	2%	9%	8%	-6
CC(=O)N1c2ccc(S(=O)(=O)NCCC(=O)NCCc3ccc(C)cc3)cc2CC1C (stereo not drawn)	21µM*	?	5%	-27%	0%	40
O=Cc1ccc(N2N=C(c3ccccc3)CC2c2ccccc2)cc1 (stereo not drawn)	-3%	-21%	37%	-2%	-21%	7
CNC(=O)[C@@H]1C[C@H](Oc2ccccc2)CN1C(=O)Cn1c(=O)oc2ccccc21	nt	nt	48%	nt	nt	nt
CCO/C(C)=N/n1c2nc3ccccc3nc2c2c(=O)n(Cc3ccccc3Cl)c(C)nc21	?	26µM*	3%	6%	24%	?
COc1cc(OC)c2ccc(=O)oc2c1C(CCN1CCN(c2ccccc2)CC1)c1ccc(N(C)C)cc1 (stereo not drawn)	15µM*	?	-10%	-7%	0%	11
Cc1c(-c2ccccc2)nc2ccccc2c1C(=O)OCC(=O)NCC(F)(F)F	nt	nt	7%	nt	nt	nt
Cc1cc(=O)oc2cc(OCc3ccc(S(=O)(=O)N4CCOCC4)cc3)ccc12	?	29µM*	7%	4%	-3%	-20
O=C(NCCN1CCC(n2c(=O)[nH]c3ccccc32)CC1)c1cc(F)cc(F)c1	-10%	-30%	?	-1%	-18%	-53*
CC(C)OCCCN1C(=O)c2[nH]nc(-c3ccccc3O)c2C1c1ccccc1F (stereo not drawn)	13µM*	13µM*	7%	nt	nt	nt
CCOC(=O)c1c(C)[nH]c(C)c1C(=O)CN1C(=O)NC(CC(C)C)C1=O (stereo not drawn)	10µM*	?	nt	4%	5%	9
Cc1ccc(C(=O)C2CCN(CC(=O)Nc3nc(C)cs3)CC2)cc1	21µM*	16µM*	6%[57.4 µM]	1%	0%	-3
COCCNC(=S)N(CCc1c(C)[nH]c2ccc(C)cc12)Cc1ccco1	?	?	67%	-13%	-8%	-12
c1ccc(-c2nnc3sc(-c4ccncc4)nn23)cc1	-19%	-21%	-16%	-3%	-4%	-51*
Cc1cc(C)c(-n2[nH]nnc2=S)c(C)c1	?	-27%	11µM*	1%	8%	0
CCc1ccccc1NC(=O)Cn1nc(C(F)(F)F)c2c1CCCC2	-3%	?	-18%	nt	nt	nt
CS(=O)(=O)c1ccc(C(=O)OCc2nnc(-c3ccccc3)o2)cc1[N+](=O)[O-]	3.7µM*	10µM*	1%	4.1µM*	7.3µM*	-70*
CN(C)c1ccc(/C=C/c2cccc3ccccc23)cc1	-18%	?	nt	nt	nt	nt
Cc1cccc(C(=O)Nc2ccc(NC(=O)c3ccccc3)cc2)c1	?	?	?	1%	4%	-58*
